# High-throughput results (PubChem)
# GALC G270D act: A Novel Cell-Based Assay to Identify Small Molecules for B -Galactocerebrosidase; P54803; 145M-Twi-hGALC-G270D cells, HMU-beta-Gal fluorescence, 48 h; Potency, µM (top dose mostly 57.5 µM), hits mostly activators; hit rate 0.1% among 45,000; AID 1159614, 2016; further: 0% is about no effect; nearly all actives have a fitted effect of over 65% in size
# Target sequence (P54803 whole entry G286D): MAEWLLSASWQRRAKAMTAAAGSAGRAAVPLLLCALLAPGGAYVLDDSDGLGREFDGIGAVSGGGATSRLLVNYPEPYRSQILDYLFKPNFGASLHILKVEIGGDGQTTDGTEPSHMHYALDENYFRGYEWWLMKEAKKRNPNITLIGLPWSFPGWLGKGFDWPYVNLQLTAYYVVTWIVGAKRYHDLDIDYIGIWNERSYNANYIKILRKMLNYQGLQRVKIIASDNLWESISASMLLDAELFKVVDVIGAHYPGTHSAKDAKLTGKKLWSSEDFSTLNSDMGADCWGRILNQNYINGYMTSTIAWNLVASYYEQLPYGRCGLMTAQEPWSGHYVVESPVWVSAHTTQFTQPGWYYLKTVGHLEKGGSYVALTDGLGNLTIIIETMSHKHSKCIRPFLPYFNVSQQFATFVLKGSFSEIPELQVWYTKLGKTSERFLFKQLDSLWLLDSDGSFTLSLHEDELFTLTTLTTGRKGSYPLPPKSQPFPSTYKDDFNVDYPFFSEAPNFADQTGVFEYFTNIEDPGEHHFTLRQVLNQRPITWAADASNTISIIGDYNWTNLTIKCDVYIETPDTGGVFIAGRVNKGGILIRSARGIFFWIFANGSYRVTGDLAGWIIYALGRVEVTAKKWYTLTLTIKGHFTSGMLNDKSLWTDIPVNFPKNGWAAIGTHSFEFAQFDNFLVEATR
#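 qHTS, 1536-well; 145M-Twi-hGALC-G270D cells (WT line also made) in DMEM/F12 + 10% FBS; compound incubation on live cells; HMU-β-gal 0.1 mM final, pH 5.2, NaTC; carbonate stop; fluorescence increase = enhanced residual activity.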
# HTT prom inh: Primary qHTS for Identification of Small Molecule Inhibitors of Huntingtin Promoter Activity; HEK293 HTT promoter firefly luciferase reporter, 24 h; Potency, µM (highest dose often 57.5 µM), inactives show top-dose activity change, negative = inhibition, most hits filed as inhibitors; hit rate 0.93% among 48,000; further: nearly all actives have a fitted effect of over 50% in size
#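 Firefly luciferase signal from promoter-reporter HEK293 cells was scaled between vehicle (0%) and zero RLU (-100%). Compounds were tested at final concentrations of up to 57.5 uM over 24 h at 37 degrees C. PTC124 at 50 uM final served as control inhibitor.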
# NTMT1 inhibitor: Primary qHTS for Inhibitors of N-terminal methyltransferase 1 (NTMT1): MTaseGlo Assay; Potency, µM (series often up to 114 µM), for inactives: top-dose activity change, negative = inhibition, actives largely listed as inhibitors; AID 1645870, 2021; hit rate 2.5% among 59,000; NTMT1 MTase-Glo SAH luminescence, purified enzyme;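 further: plate controls were DMSO vehicle for no effect and no enzyme for full effect; nearly all actives have a fitted effect of over 65% in size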
# HTT-AS promoter: Primary qHTS for Identification of Small Molecule Activators of Huntingtin-Antisense Promoter Activity; HEK293 HTT-AS promoter firefly luciferase reporter, 24 h; response scale: percent change from vehicle, -100% = no light; Potency, µM (top dose mostly 57.5 µM), without a hit: top-dose activity change, positive = activation, actives largely listed as activators; hit rate 0.24% among 48,000; further: nearly all actives have a fitted effect of over 55% in size
#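 HEK293 luciferase promoter-reporter cells (2,500/well) plated 24 h, then compounds added at up to 57.5 uM final for 24 h at 37 °C. Firefly luminescence by Dual-Glo, normalized to vehicle (0%) and zero RLU (-100%).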
# Active calls of the source: *; i = inactive; u = inconclusive; x = no result shown; ! = repeats disagree; [ ] = remark or other dose. Most compounds without a hit are left out; they make up all but 2.7% or so of the library. The call rests on the fitted dose curve; in most records, active means well fitted curve in the direction sought with a large enough effect; inconclusive means small, poorly fitted or top-dose-only effect, or another doubt; inactive means no such curve, though single readings can be large; an effect the other way counts as inactive or inconclusive. Potency means the concentration at half of the fitted maximal effect.
SMILES,GALC G270D act,HTT prom inh,NTMT1 inhibitor,HTT-AS promoter
Cc1ccc(OCCn2c(CCNC(=O)CCc3ccccc3Br)nc3ccccc32)cc1,x,x,5%,x
Cc1cc(NCc2ccccc2Cl)n2cnnc2n1,i,18µM*,-4%,-44%
COc1cc(CCC2=NN=C(NC(=O)c3ccc(N4C[C@@H](C)N[C@@H](C)C4)cc3)C2)cc(OC)c1,x,x,-25%[57.5 µM],x
Cc1cc(C)n2ncc(C(=O)Nc3cc(Cl)cc(Cl)c3)c2n1,x,x,10%,x
CN(C)c1ccc(C2O[C@@H](c3ccccc3)C[C@H](c3ccccc3)O2)cc1 (stereo partly specified),x,x,-3%[57.5 µM],x
Nc1ccc2c(c1)S(=O)(=O)NC2=O,x,x,0%[57.5 µM],x
COc1cc(/C=C/C(=O)OC[C@H]2O[C@@H](OC3OC=C(C(=O)O)C4C(O)CC(C)(O)C34)[C@H](O)[C@@H](O)[C@@H]2O)cc(OC)c1O (stereo partly specified),x,x,20%[12.6 µM],x
Cc1nc2cccnc2n1C1CCN(C(=O)Nc2ccccc2)CC1,i,-17%,-13%,-3%
COc1cc2ncnc(Nc3cc(Br)c(O)c(Br)c3)c2cc1OC,x,-20%,u,-32%
CN(C)C(=O)NC1CCC(CCN2CCN(c3cccc(Cl)c3Cl)CC2)CC1 (stereo unspecified),x,x,1%[12.6 µM],x
CC(=O)c1[nH]cc(CCC(=O)O)c1CC(=O)O,x,x,11%[57.5 µM],x
Cc1ccc(-c2nc3nc(C)cc(N4CCN(c5cc(Cl)ccc5C)CC4)n3n2)cc1,i,-9%,3%,-13%
O=C(CSc1nnc2[nH]c(=O)cc(-c3ccccc3)n12)Nc1cc(C(F)(F)F)ccc1Cl,i,36%,u,18µM*
O=C(O)CCc1nc2ccccc2[nH]1,i,4%,u,-10%
COc1cc2c(Nc3ccc(Cl)c(Cl)c3F)ncnc2cc1OCC1C[C@@H]2CN(C)C[C@@H]2C1 (stereo partly specified),x,x,11µM*,x
C=C(NC(=O)C(=C)NC(=O)c1csc(C2=NC3c4csc(n4)C4NC(=O)c5csc(n5)C(C(C)(O)C(C)O)NC(=O)C5CSC(=N5)/C(=C/C)NC(=O)C(C(C)O)NC(=O)c5csc(n5)C3(CC2)NC(=O)C(C)NC(=O)C(=C)NC(=O)C(C)NC(=O)C(C(C)CC)NC2C=Cc3c(C(C)O)cc(nc3C2O)C(=O)OC4C)n1)C(N)=O (stereo unspecified),x,x,26%[57.5 µM],x
Cn1c(-c2ccccc2C(F)(F)F)nnc1C12CCC(c3noc(C4CC(F)(F)C4)n3)(CC1)CC2,x,x,9%,x
CC1(C)CCC2(C(=O)O)C(O)CC3(C)C(=CCC4C5(C)CCC(OC6OC(CO)C(O)C(O)C6OC6OC(CO)C(O)C(O)C6OC6OCC(O)(CO)C6O)C(C)(C)C5CCC43C)C2C1 (stereo unspecified),x,x,5%[12.6 µM],x
O=C(O)c1cccc(-n2cccc2/C=C2/C(=O)N(Cc3ccc(F)cc3)C(=O)N2Cc2ccc(F)cc2)c1,x,x,79µM*,x
COc1cc2c(cc1OC)CN(C(=O)[C@@H](NCc1ccncc1)C(C)(C)C)CC2,x,x,-10%[57.5 µM],x
Cc1ccc(-n2nc(C(=O)N3CCN(c4cccc(C(F)(F)F)c4)CC3)c(=O)n(C)c2=O)cc1,i,32µM*,u,-32%
CS(=O)c1ccc(-c2nc(-c3ccc(F)cc3)c(-c3ccncc3)[nH]2)cc1 (stereo unspecified),x,-9%[116 µM],35µM*,-25%[116 µM]
CN(C)S(=O)(=O)c1ccc(C(=O)NC2CC(=O)N(c3ccc4c(c3)OCCO4)C2)cc1 (stereo unspecified),i,-14%,89µM*,-29%
Cc1cc(Cl)ccc1NC(=O)CCCn1nc(C)c2c(C)n(-c3ccccc3)nc2c1=O,i,-24%,-27%,-20%
c1cncc(CNc2ncnc3ccc(-c4cccnc4)cc23)c1,x,x,-4%[57.5 µM],x
SMILES,GALC G270D act,HTT prom inh,NTMT1 inhibitor,HTT-AS promoter
Cc1ccc(-c2ccc(=O)n(CC(=O)NCCCN(C)C)n2)cc1,x,x,11%,x
CCN(CC)S(=O)(=O)c1ccc(C(=O)NC2CC(=O)N(c3ccc4c(c3)OCCO4)C2)cc1 (stereo unspecified),i,-21%,1%,-11%
COc1ccc(OC)c(CNC(=O)c2ccc3c(c2)c(C)c(C)n3Cc2ccc(Cl)cc2)c1,i,-23%,20%,-29%
CCCCOc1cccc(C(=O)N(Cc2ccc(C)o2)c2ccccn2)c1,i,28µM*,-11%,-48%
Clc1cccc(N2CCN(c3ncnc4c3nc3n4CCCCC3)CC2)c1,i,10µM*,-3%,-61%
CC1=C(/C=C/C(C)=C/C=C/C(C)=C/C(=O)O)C(C)(C)CCC1,i,-2%,79µM*!,-7%
COc1ccc(-c2noc(COc3ccc(C)cc3C)n2)cc1OC,i,-24%,9%,0%
NC(=O)c1cccc2[nH]c(-c3ccc([C@H]4CCCN4)cc3F)nc12,x,7%,45µM*,u
COc1ccccc1-c1cc(Nc2cccc(CS(N)(=O)=O)c2)ncn1,x,x,35µM*,x
O=C(CN1C(=O)N/C(=C\c2cccn2-c2cccc(C(=O)O)c2)C1=O)Nc1cccc(F)c1,x,x,1%[57.5 µM],x
COc1ccc(CN2CCc3c(c(=O)n4ncc(C(=O)N5CCN(c6ccc(F)cc6)CC5)c4n3C)C2)cc1,i,13µM*,u,-51%
CCc1ccc(C2CC(=O)Nc3cc4c(cc32)OCO4)cc1 (stereo unspecified),i,u,89µM*,-37%
CCC(Cc1ccccc1)NC(=O)Cn1nc(C)n2c(cc3occc32)c1=O (stereo unspecified),i,-10%,89µM*,-12%
c1cn2cc(-c3ccc4cn[nH]c4c3)nc(Nc3ccc(N4CCOCC4)cc3)c2n1,x,x,20µM*,x
O=C(O)C1(Cc2cccc(Nc3nccs3)n2)CCC(Oc2cccc(Cl)c2F)CC1 (stereo unspecified),x,-8%,28µM*,-13%
CNc1nc(C)nc(N[C@H]2CCC[C@@H](C(=O)NCc3ccc(C#N)cc3C(F)(F)F)C2)n1,x,x,3%[57.5 µM],x
O=C(CSc1nc(=O)n(CCN2CCOCC2)c2c1CCC2)Nc1cccc(Cl)c1,i,u,-4%,-15%
CCN(CC)CCCn1c(-c2ccccc2)nc2c(NCc3ccccc3)nc(C)nc21,x,x,-2%,x
